The entries come from a sample that favours hits as a whole.
KDM5B inhibitor = KDM5B demethylase inhibition | 220,000 tested, 2.6% active | Potency, µM (highest dose often 57.7 µM), most hits filed as inhibitors | KDM5B demethylase, FDH-coupled NADH fluorescence (FDH is formaldehyde dehydrogenase) | Q9UGL1 | AID 1347165; active = well fitted inhibition curve with a large enough effect; note: nearly all actives have a fitted effect of over 70% in size
Target sequence (Q9UGL1 whole entry, looked up): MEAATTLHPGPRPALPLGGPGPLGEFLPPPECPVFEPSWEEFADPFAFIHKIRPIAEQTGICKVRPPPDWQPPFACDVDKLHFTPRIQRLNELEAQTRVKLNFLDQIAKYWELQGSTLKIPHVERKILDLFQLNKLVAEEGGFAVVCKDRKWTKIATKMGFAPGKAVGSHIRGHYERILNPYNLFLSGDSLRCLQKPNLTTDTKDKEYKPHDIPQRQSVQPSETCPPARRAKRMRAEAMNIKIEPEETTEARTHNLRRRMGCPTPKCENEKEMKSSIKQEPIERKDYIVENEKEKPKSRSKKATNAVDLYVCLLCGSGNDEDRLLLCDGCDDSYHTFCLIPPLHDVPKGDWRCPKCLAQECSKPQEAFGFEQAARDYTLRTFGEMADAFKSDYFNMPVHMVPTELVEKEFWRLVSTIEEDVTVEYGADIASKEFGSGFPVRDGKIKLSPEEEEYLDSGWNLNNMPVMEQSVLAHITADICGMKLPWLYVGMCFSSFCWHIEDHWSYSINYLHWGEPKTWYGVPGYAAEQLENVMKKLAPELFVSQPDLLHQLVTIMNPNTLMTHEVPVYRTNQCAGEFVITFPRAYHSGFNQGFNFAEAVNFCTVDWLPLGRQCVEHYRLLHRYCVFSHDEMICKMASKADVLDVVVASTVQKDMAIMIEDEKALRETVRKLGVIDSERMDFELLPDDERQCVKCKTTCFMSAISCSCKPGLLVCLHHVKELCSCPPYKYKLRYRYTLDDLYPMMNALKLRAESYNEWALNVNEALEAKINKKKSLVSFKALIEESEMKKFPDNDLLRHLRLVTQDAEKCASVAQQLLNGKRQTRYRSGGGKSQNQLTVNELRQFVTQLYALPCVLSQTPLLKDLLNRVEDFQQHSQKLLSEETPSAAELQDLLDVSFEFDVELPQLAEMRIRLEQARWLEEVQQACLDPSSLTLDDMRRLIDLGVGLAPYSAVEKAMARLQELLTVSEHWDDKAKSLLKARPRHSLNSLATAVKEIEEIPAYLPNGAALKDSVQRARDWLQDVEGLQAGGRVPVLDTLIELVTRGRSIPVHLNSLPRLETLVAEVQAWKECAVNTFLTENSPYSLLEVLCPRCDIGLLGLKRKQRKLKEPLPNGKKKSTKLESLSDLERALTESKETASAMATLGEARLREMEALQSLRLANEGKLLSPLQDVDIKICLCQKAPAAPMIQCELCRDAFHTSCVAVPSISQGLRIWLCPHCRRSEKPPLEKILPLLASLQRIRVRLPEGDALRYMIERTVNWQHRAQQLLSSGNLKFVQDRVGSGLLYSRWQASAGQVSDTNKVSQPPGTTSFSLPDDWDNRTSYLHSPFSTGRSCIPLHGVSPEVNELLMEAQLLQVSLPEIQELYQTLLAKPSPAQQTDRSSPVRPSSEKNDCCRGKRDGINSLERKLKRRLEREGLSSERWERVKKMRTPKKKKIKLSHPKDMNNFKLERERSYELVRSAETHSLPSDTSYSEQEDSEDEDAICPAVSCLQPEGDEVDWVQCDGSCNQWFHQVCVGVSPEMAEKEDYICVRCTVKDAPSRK
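KDM5BΔAP (200 nM final) in 50 mM HEPES pH 7.5, 0.01% Tween-20 was preincubated 10 min at RT with compound over a concentration range. Substrate mix (H3K4me3 12.5 µM, α-KG 25 µM, Fe²⁺, ascorbate, NAD⁺, FDH) was added, and NADH fluorescence change over 30 min gave dose-response curves.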
A number is an active result; – = inactive.

SMILES	KDM5B inhibitor
COc1ccc(CCNC(=O)c2cc([N+](=O)[O-])cc([N+](=O)[O-])c2)cc1OC	–
Cc1cn2nc(C(=O)Nc3ccc(N(C)C)cc3)cc2c(N2CCSCC2)n1	–
Cc1cccc(NC(=O)CNC(=O)COC(=O)Cc2n[nH]c(=O)c3ccccc23)c1C	–
COc1ccc(C(=O)Nc2ccc(-c3noc([C@@H]4CCCN4Cc4ccccc4C)n3)cn2)cc1	32µM
COc1ccc(OCCn2cc(C(C)=O)c3ccccc32)cc1	–
COCc1nc2nc(-c3ccccc3)c(-c3cccnc3)cc2n1C	–
O=C(O)COc1ccc(/C=C2/NC(=O)NC2=O)cc1I	–
O=C(c1ccc(-c2ccccc2CO)nc1)N1CCCN(c2ncccn2)CC1	–
Cc1cn2nc(C(=O)NC(C)c3ccccc3)cc2c(N2CCCC2)n1 (stereo not given)	–
NCc1cccc(NC(=O)C2CC2)c1	–
O=C(NC1CCCCC1)N[C@H]1CCN2C(=O)c3ccccc3NC(=O)[C@H]12	–
C/C(Cc1ccccc1)=N\NC(=O)C(C)C	–
O=C(c1ccc(F)cc1)N1CCC2(CC1)CN(Cc1ccccc1)CC2CO (stereo not given)	–
CCCN1C(=O)c2cc(C(=O)NCc3ccc4c(c3)OCO4)nn2CC1(C)C(=O)NC1CCCC1 (stereo not given)	–
COc1ccc(OC)c(NC(=O)Cn2c(-c3cccc(Cl)c3)nc(C)c(CCO)c2=O)c1	–
CCOc1ccc2c(n1)CCN(C(=O)Cc1c[nH]c3ccccc13)C2	–
CCCCNC(=O)c1nn(-c2ccc(C)cc2)c(=O)n(C)c1=O	–
COc1ccc(Cl)cc1C(C(=O)O)N1CCCN(c2ncccn2)CC1 (stereo not given)	28.2µM
COc1ccc(-c2nccc3c(=O)cc(N4CCN(C)CC4)oc23)cc1OC	–
CCCOc1nccnc1NC1CCN(C(=O)C2CCCO2)CC1 (stereo not given)	25µM
O=C(Nc1ccc2oc(-c3ccccc3)nc2c1)C1CCN(c2cnn(Cc3ccccc3)c(=O)c2)C1 (stereo not given)	18µM
O=C1NCCOCCCN(S(=O)(=O)c2ccc3c(c2)OCCO3)[C@H]2CCC[C@@H]12	–
COCCNc1ccc2nnc(-c3ccc(OC)cn3)n2n1	40µM
CCCCNC(=O)Cn1c(=O)c2c(ncn2CC(C)C)n(CC(C)C)c1=O	–
CCC(=O)c1ccc(OC(=O)/C=C/c2cccc(Cl)c2)cc1	–
SMILES	KDM5B inhibitor
Cc1nc(NC(C)C)sc1C(=O)NCC(C)C	–
CN1CCN(C(=O)c2cc(Br)cn2C)CC1	–
CCN(CC)S(=O)(=O)c1ccc(N2CCCC2)c(NS(=O)(=O)c2ccc3ccccc3c2)c1	–
CN1CCOc2nc(-c3ccc(Oc4ccccc4)cc3)ncc2C1=O	–
COC(=O)c1cc(-c2ccc(OC)c(OC)c2)nc2ccccc12	–
Fc1cccc(-c2nc(CN3CCCC3c3ccsc3)co2)c1 (stereo not given)	–
N#CC1CCN(C(=O)c2c[nH]c3ncccc23)CC1	–
COCCCNC(=O)c1cc(Nc2ccc(C)c(C)c2)nc2ccccc12	–
O=C(Nc1ccccc1Br)C1CC2CCCC(C1)C2=O (stereo not given)	–
Cc1ccc(C(=O)N2CCCn3cc(-c4cccc(C#N)c4)nc32)cc1	31.6µM
Cc1noc(C)c1CC(=O)NC1CCCc2c1[nH]c1c(Cl)cccc21 (stereo not given)	–
CC(C)c1noc(-c2cn(C3CCN(C(=O)c4cccc(Cl)c4)C3)nn2)n1 (stereo not given)	–
COc1cccc(-c2cc3c(=O)n(CCNC(=O)c4cc(F)cc(F)c4)ccn3n2)c1	–
Cc1[nH]c2ccccc2c1C(=O)C(C)OC(=O)c1ccc(F)cc1F (stereo not given)	–
O=C(Nc1ccc(N2CCOCC2)cc1)C1(CCO)CCN(c2ncccn2)C1 (stereo not given)	22µM
CCOC(=O)c1sc(NC2CCCC2)nc1C(F)(F)F	–
O=C(NNC(=O)c1ccc(NC(=O)C2CCCCC2)cc1)c1ccc(F)cc1	–
CCOC(=O)c1ccc(NC(=O)CN2CCN(C(=O)C3CCCO3)CC2)cc1 (stereo not given)	–
CCOc1ccc2cc(/C(=N/O)C3CCCCC3)ccc2c1	–
Cc1ccc(-n2nnnc2SCC(=O)N(C)c2ccccc2C(=O)NCc2ccco2)c(C)c1	–
CC(=O)Nc1cccc(C(C)NCc2csc(C)n2)c1 (stereo not given)	–
CC1(COc2ccccc2)COc2ccc(C(=O)NCCOc3ccccc3)cc2N1 (stereo not given)	40µM
Cc1cc(Cl)ccc1OCCCC(=O)OCC(=O)c1c(N)n(C)c(=O)n(C)c1=O	–
CC(=O)Nc1cccc(-c2ccc3ncn(Cc4ccccn4)c(=O)c3n2)c1	–
CCCCOc1ccc2c(=O)c(-c3ccc4c(c3)OCCCO4)c(C)oc2c1	–
O=C(c1cnn(-c2ccccc2)c1-n1cccc1)N1CCN(c2cccc(Cl)c2)CC1	–
COc1ccccc1C(=O)NC1CCN(c2cc(C(F)(F)F)nc(C)n2)CC1	–
C=CCN(Cc1cccc(OCC(N)=O)c1)Cc1ccccc1C	–

Assay outcomes (PubChem)
